# Reference: PubChem BioAssay (NCI)
# The panel holds about 83,000 compounds, 20% with a hit somewhere; the sample as a whole holds those more often.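 Assay: single dose, 48 h. Readout: percent growth (0 = no net growth; negative = cell death). Active: <10.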 Values without a mark were called inactive. Calls of active or inactive are those of the source.
# What was measured:
# Experiment in all cases: NCI-60 one-dose screen, 48 h (100 = growth as untreated, 0 = no growth, -100 = all killed)
# Conditions in all cases: 10 µM
# NCI-H23 lung = system: NCI-H23 lung
# NCI-H226 lung = system: NCI-H226 lung
# HOP-62 NSCLC = system: HOP-62 NSCLC
# NCI-H460 lung = system: NCI-H460 lung
# HOP-92 NSCLC = system: HOP-92 NSCLC
# NCI-H522 lung = system: NCI-H522 lung
# A549/ATCC NSCLC = system: A549/ATCC NSCLC
# 786-0 renal = system: 786-0 renal
# COLO 205 colon = system: COLO 205 colon
# DU-145 prostate = system: DU-145 prostate
# K-562 leukemia = system: K-562 leukemia
# MALME-3M melanoma = system: MALME-3M melanoma
# MDA-MB-231 breast = system: MDA-MB-231 breast
# RXF 393 renal = system: RXF 393 renal
# SF-268 CNS = system: SF-268 CNS
# SF-295 CNS = system: SF-295 CNS
# SF-539 CNS = system: SF-539 CNS
# UACC-257 melanoma = system: UACC-257 melanoma
# M14 melanoma = system: M14 melanoma
SMILES,growth (NCI-H23 lung),growth (NCI-H226 lung),growth (HOP-62 NSCLC),growth (NCI-H460 lung),growth (HOP-92 NSCLC),growth (NCI-H522 lung),growth (A549/ATCC NSCLC),growth (786-0 renal),growth (COLO 205 colon),growth (DU-145 prostate),growth (K-562 leukemia),growth (MALME-3M melanoma),growth (MDA-MB-231 breast),growth (RXF 393 renal),growth (SF-268 CNS),growth (SF-295 CNS),growth (SF-539 CNS),growth (UACC-257 melanoma),growth (M14 melanoma)
CC(=O)Nc1ccc2c(c1)C(=O)c1cccc(C(=O)O)c1-2,104%,95.5%,98.9%,98.1%,96.6%,108%,97.6%,105%,114%,116%,115%,148%,112%,109%,104%,100%,106%,105%,107%
COc1cccc(C2C(C#N)=C(N)Oc3cc(N)ccc32)c1 (stereo unspecified),37.8%,70%,45.4%,11.9%,36.9%,-0.592% (active),20.2%,53.9%,18.1%,10.6%,11.9%,51.9%,48.8%,-7.34% (active),47.1%,5.3% (active),4.8% (active),47.2%,10.9%
CS(=O)(=O)c1nccc(-c2c(-c3ccc(OCCc4ccccc4)cc3)nc3sccn23)n1,91.8%,44.8%,104%,101%,75.8%,94%,101%,99.3%,115%,94%,100%,103%,85.2%,92.5%,104%,108%,85.5%,103%,94.6%
CCCc1cn(CC(=O)Nc2nc3ccccc3s2)nn1,110%,106%,102%,103%,109%,93.8%,98.4%,108%,109%,117%,106%,101%,98.9%,114%,98.8%,104%,99.5%,106%,102%
O=C(CCc1nnc2sc(-c3cc(O)c(O)c(O)c3)nn12)c1nc2ccccc2[nH]1,88.9%,89.9%,105%,105%,69.4%,98.3%,108%,107%,114%,112%,8.3% (active),103%,102%,115%,113%,82.8%,80%,110%,105%
CCOC(=O)CN(c1sc(C)c(C)c1C(=O)OCC)S(=O)(=O)c1ccc(C)cc1,94.3%,77.2%,94.1%,98%,85.2%,108%,91.6%,92.8%,108%,92.1%,103%,106%,72.9%,92.1%,107%,103%,107%,98.8%,107%
Cc1ccc(NCCN(C)CC(C)O)c2c(=O)c3ccc(Cl)cc3sc12 (stereo unspecified),65.7%,85.3%,87.1%,0.284% (active),34.3%,57.4%,39.6%,47.3%,-78% (active),59.7%,-61.2% (active),-24.2% (active),-16.4% (active),22.9%,58.4%,82.6%,81.5%,24.7%,-74.7% (active)
O=C(CCCSc1nc(-c2ccccc2)cc(-c2ccc(Cl)cc2)n1)NO,9.38% (active),10.6%,12.5%,-9.81% (active),32.9%,7.31% (active),5.6% (active),9.83% (active),10.1%,14.2%,8.59% (active),4.49% (active),17.7%,-19.2% (active),14.3%,4.46% (active),-27.2% (active),8.34% (active),5.54% (active)
CCOC(=O)c1cc(C(=O)c2ccc(OC)c(OC)c2)n2c1ccc1ccc3cccnc3c12,39.2%,64.4%,29.8%,11%,18.9%,0.908% (active),36.8%,33.3%,-2.29% (active),21.7%,14.7%,40.1%,45.2%,24.8%,51.8%,12%,9.16% (active),51%,7.8% (active)
COC1OC(COS(=O)OC)C(O)C(O)C1OS(=O)OC (stereo unspecified),101%,95.7%,104%,101%,108%,98.5%,103%,106%,110%,99.5%,102%,97.1%,103%,111%,103%,103%,98.3%,99.5%,96.6%
CC1CCCC(C(=O)O)C1C(=O)O (stereo unspecified),98.1%,96.7%,87.7%,104%,86.1%,80.8%,78.3%,94%,102%,114%,87.6%,87.8%,92.8%,94.5%,105%,94.8%,97.8%,80.8%,94.7%
COc1cc2ncnc(NC3CCC(O)CC3)c2cc1OC (stereo unspecified),91.2%,92.7%,99.2%,102%,89.7%,81.6%,85.9%,85.5%,102%,102%,58.2%,103%,93.7%,102%,101%,94.9%,95.4%,,98.8%
Cc1ccc(S(=O)(=O)N(C)CCCCCC(=O)O)cc1,99.1%,99.7%,92.3%,107%,110%,90%,95%,95.3%,107%,102%,104%,98.5%,110%,103%,99%,92.7%,97.9%,98.2%,95.1%
COc1ccc(/C(C#N)=C/c2ccccc2OC)cc1,41.7%,64.8%,44.7%,20.9%,74.4%,5.02% (active),36.2%,52.4%,14.2%,68.1%,21%,19.9%,56.2%,25.5%,60.7%,22.9%,42.2%,47.8%,20.7%
C[C@@H](C[C@H](CCO)c1ccccc1)c1ccc2ccccc2c1,-65.1% (active),-65.7% (active),-55% (active),-48.5% (active),-95.6% (active),-53.9% (active),-81.4% (active),-90.6% (active),-86.9% (active),-40.9% (active),-35.2% (active),-87.6% (active),-73.6% (active),-87.4% (active),-70.4% (active),-89.2% (active),-82.7% (active),,-84.2% (active)
O=C(Nc1cc(Cl)cc2c1-c1ccc(Cl)cc1C2O)C(Cl)Cl (stereo unspecified),79.5%,55%,83.3%,35.9%,77.1%,84.2%,74.5%,98.4%,94.2%,60.1%,81.9%,105%,74.4%,63.8%,91.9%,83.4%,84.2%,89.8%,85.3%
O=C(CCCSc1nc(-c2ccc(Cl)cc2)cc(-c2ccc(Cl)cc2)n1)NO,13.2%,2.42% (active),15.4%,0.534% (active),28%,6% (active),10.2%,6.25% (active),9.44% (active),15.1%,5.07% (active),2.37% (active),14.6%,-15.3% (active),11.6%,-4.84% (active),-23% (active),13.2%,-15.5% (active)
